We go through 13 compounds from PubChem BioAssay (NCATS).

Experiment [1] can be described thus: Primary qHTS for small molecule stabilizers of the endoplasmic reticulum resident proteome: Secreted ER Calcium Modulated Protein (SERCaMP) assay (AID 1508630; active means well fitted curve in the direction sought with a large enough effect; an effect the other way counts as inactive or inconclusive). As to conditions: SH-SY5Y GLuc-SERCaMP (Gaussia luciferase released on ER calcium loss) secretion, thapsigargin, luminescence; series mostly up to 38.4 µM. The method, boiled down: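 The SH-SY5Y reporter protocol was run at 3 concentrations up to 38.3 uM (primary) or 11 concentrations (follow-up): 16 h compound, 100 nM thapsigargin for 4 h, then extracellular luciferase luminescence.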
On the technique in general: qHTS replaces the single test concentration by a dilution series.

The nature of experiment [2]: A High-Content qHTS Against Drug Library for the Identification of Small Molecules that Inhibit DYT1 Early Onset Primary Dystonia-Associated Cell Pathology (AID 1645839; calls by dose curve). Particulars: HEK293 Flp-In EGFP-delE TorsinA, punctate imaging, 48 h; series mostly up to 46.1 µM. In outline: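 High-content imaging quantified EGFP-TorsinA mislocalization in HEK293-derived cells inducibly expressing DYT1 mutant torsinA, after 48 h exposure to compound given together with tetracycline induction. Cell count served as a toxicity channel alongside %pathology.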

Experiment [3] concerns the target Cytochrome P450 2D6 (Homo sapiens) (UniProt P10635). Put plainly: Cytochrome P450 family 2 subfamily D member 6 (CYP2D6) small molecule antagonists: luciferase biochemical (cell-free) qHTS assay (AID 1645840). Further: nearly all actives have a fitted effect of over 55% in size. Further: potency means the concentration at half of the fitted maximal effect. As to conditions: P450-Glo CYP2D6 enzyme, luciferin luminescence, 1 h; series mostly up to 57.4 µM. The method, boiled down:
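P450-Glo CYP2D6 system: proluciferin substrate converted by enzyme to luciferin, read by luminescence proportional to activity. Enzyme-substrate mix with compound 10 min at room temperature, then NADPH regeneration 1 h before detection reagent.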

The target of experiment [4] is Cytochrome P450 2C9 (Homo sapiens) (UniProt P11712). Nature of the experiment: Cytochrome P450 family 2 subfamily C member 9 (CYP2C9) small molecule antagonists: luciferase biochemical (cell-free) qHTS assay (AID 1645842). Further: nearly all actives have a fitted effect of over 55% in size. Further: potency means the concentration at half of the fitted maximal effect. As to conditions: P450-Glo CYP2C9 enzyme assay, luciferin luminescence; series mostly up to 57.4 µM. The method, boiled down: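 P450-Glo CYP2C9 system: proluciferin substrate with enzyme in mix containing 0.4% BSA, 10 min at room temperature, then NADPH regeneration solution added and incubated 1 h at 37C. Detection reagent stopped reaction; luminescence read after 20 min as RLU.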

A short description of experiment [5]: Primary qHTS for inhibitors of nuclear receptor binding SET domain protein 2 (NSD2) in an isogenic RCH-ACV NSD2 p.E1099K mutant (9B) (AID 1645876; active means well fitted curve in the direction sought with a large enough effect; an effect the other way counts as inactive or inconclusive; further: nearly all actives have a fitted effect of over 70% in size). Particulars: RCH-ACV (leukaemia line) NSD2 E1099K (9B) viability, CellTiter-Glo, 72 h; series mostly up to 44.9 µM.

Results filed as inconclusive are left out. Active and inactive are the calls of the source. Unless noted, the call rests on the fitted dose curve; in most records, active means well fitted curve in the direction sought with a large enough effect in the repeat runs; inconclusive means weak or mixed curves; inactive means no such curve, though single readings can be large; an effect the other way counts as inactive or inconclusive.

Cytochrome P450 2D6 (Homo sapiens), sequence (P10635 whole entry, looked up): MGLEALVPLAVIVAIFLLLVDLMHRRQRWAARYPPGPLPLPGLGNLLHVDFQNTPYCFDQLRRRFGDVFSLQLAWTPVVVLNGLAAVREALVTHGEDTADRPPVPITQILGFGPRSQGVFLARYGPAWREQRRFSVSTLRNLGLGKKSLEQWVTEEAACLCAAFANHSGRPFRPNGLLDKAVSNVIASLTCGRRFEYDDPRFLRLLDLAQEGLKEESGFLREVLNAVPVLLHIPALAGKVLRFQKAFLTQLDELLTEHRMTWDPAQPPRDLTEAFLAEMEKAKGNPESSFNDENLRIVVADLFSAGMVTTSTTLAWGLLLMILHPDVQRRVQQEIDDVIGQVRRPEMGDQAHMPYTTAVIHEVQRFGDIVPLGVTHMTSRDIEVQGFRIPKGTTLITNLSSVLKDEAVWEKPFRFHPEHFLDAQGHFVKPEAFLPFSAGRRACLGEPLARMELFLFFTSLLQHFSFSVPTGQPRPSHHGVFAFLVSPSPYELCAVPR
Cytochrome P450 2C9 (Homo sapiens), sequence (P11712 whole entry, looked up): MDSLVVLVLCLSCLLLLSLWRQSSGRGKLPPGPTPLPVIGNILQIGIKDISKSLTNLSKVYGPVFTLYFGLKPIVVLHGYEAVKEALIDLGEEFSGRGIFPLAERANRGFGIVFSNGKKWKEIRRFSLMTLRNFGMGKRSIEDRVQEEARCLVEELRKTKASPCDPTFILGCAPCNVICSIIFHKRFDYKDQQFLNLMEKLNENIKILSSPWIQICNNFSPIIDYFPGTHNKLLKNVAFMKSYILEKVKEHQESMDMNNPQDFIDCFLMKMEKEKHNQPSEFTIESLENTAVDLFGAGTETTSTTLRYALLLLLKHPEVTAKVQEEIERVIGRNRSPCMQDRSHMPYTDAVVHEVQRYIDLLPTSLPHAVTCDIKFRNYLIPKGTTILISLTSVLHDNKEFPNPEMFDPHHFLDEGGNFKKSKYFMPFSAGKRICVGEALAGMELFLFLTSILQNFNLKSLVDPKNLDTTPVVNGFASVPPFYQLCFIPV

As for `C[C@H]1C[C@H]2[C@@H]3CCC4=CC(=O)C=C[C@]4(C)[C@H]3C(=O)C[C@]2(C)[C@@]1(O)C(=O)CO`, the Potency result in experiment [1], in experiment [2], in experiment [3] and in experiment [5] was “inactive” each time. In addition, in experiment [4], the Potency is 15.1 µM (active).

With `CCOC(=O)NNc1ccc(N(CC)CC(C)O)nn1` (stereo not given), the Potency result in experiment [1], in experiment [2], in experiment [3], in experiment [4] and in experiment [5] was “inactive” each time.

Regarding `Cc1ccc2ccc(Cl)cc2n1`, the Potency result in experiment [1], in experiment [2], in experiment [3], in experiment [4] and in experiment [5] was “inactive” throughout.

For `CCOC(=O)C(=O)c1csc(NC=O)n1`, the Potency entry in experiment [1], in experiment [2], in experiment [4] and in experiment [5] was “inactive” in each case. Moreover, the Potency in experiment [3] is 19.5 µM (active).

For the compound `CCCCCCCCCCCCCCCCCCN(C)C`, the Potency entry in experiment [1], in experiment [2], in experiment [3], in experiment [4] and in experiment [5] was “inactive” in each case.

Turning to `CC(C)CCCC(C)NCCC(C)C` (stereo not given), the Potency entry in experiment [1], in experiment [2], in experiment [4] and in experiment [5] was “inactive” throughout. Besides, in experiment [3], the Potency is 0.55 µM (active).

On to `O=C(CCCl)NCCc1ccccc1`, for which the Potency result in experiment [1], in experiment [2], in experiment [3], in experiment [4] and in experiment [5] was “inactive” in each case.

`CN1C(=O)CC(C)(c2ccccc2)C1=O` (stereo not given): the Potency entry in experiment [1], in experiment [2], in experiment [3], in experiment [4] and in experiment [5] was “inactive” in each case.

For `COc1cc(C(=O)NC2CCCNC2)cc(OC)c1OC` (stereo not given), the Potency entry in experiment [1], in experiment [2], in experiment [3], in experiment [4] and in experiment [5] was “inactive” throughout.

On to `CC(=O)c1cc2ccccc2s1`, for which the Potency entry in experiment [1], in experiment [2], in experiment [3], in experiment [4] and in experiment [5] was “inactive” each time.

In the case of `O=c1[nH]c2ccccc2c(=O)n1CCCl`, the Potency result in experiment [1], in experiment [2], in experiment [3], in experiment [4] and in experiment [5] was “inactive” each time.

As for `CC(C)(Oc1ccc(Cl)cc1)C(=O)OCCCOC(=O)C(C)(C)Oc1ccc(Cl)cc1`, the Potency result in experiment [1], in experiment [2], in experiment [3] and in experiment [5] was “inactive” each time. Moreover, in experiment [4], the Potency is 7.76 µM (active).

Take `Cc1cccc(OCC(O)CNC(C)(C)C)c1C` (stereo not given): the Potency result in experiment [1], in experiment [2], in experiment [4] and in experiment [5] was “inactive” throughout. Besides, the Potency in experiment [3] was 11 µM (active).
